# In the supplement of paper PMC8728848:
# The entries come from a sample that favours the strongest signals as a whole.
# Assays:
# Test in all cases: glycan array binding signal (z-score within array); higher = stronger binding
# Settings in all cases: glycan notation: IUPAC condensed, linker removed
# [1] = target: Fuc(a1-2)Gal(b1-3)[Fuc(a1-4)]GlcNAc(b1-2)Man(a1-3)[Fuc(a1-2)Gal(b1-3)[Fuc(a1-4)]GlcNAc(b1-2)Man(a1-6)]Man(b1-4)GlcNAc(b1-4)GlcNAc
# Method in brief: (§1)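 The binding signal is a Z-score computed within each array. Data were drawn from 3228 arrays in the Consortium for Functional Glycomics database, restricted to those with a known protein sequence. Scores were averaged over arrays of the same protein sequence at different concentrations or buffers, and over linkers, and negative values can be taken as non-binding.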
# Fuc(a1-2)Gal(b1-4)Glc6S = target: Fuc(a1-2)Gal(b1-4)Glc6S
# Method in brief: as §1
# [2] = target: Fuc(a1-2)Gal(b1-4)GlcNAc(b1-2)[Fuc(a1-2)Gal(b1-4)GlcNAc(b1-4)]Man(a1-3)[Fuc(a1-2)Gal(b1-4)GlcNAc(b1-2)Man(a1-6)]Man(b1-4)GlcNAc(b1-4)GlcNAc
# Method in brief: as §1
# [3] = target: Fuc(a1-2)Gal(b1-4)GlcNAc6S
# Method in brief: as §1
# [4] = target: Fuc(a1-2)[GalNAc(a1-3)]Gal(b1-4)GlcNAc(b1-2)Man(a1-3)[Fuc(a1-2)[GalNAc(a1-3)]Gal(b1-4)GlcNAc(b1-2)Man(a1-6)]Man(b1-4)GlcNAc(b1-4)GlcNAc
# Method in brief: as §1
# [5] = target: Fuc(a1-2)[GalNAc(a1-4)]Gal(b1-4)GlcNAc
# Method in brief: as §1
# [6] = target: Fuc(a1-3)[Gal(b1-4)]Glc6S
# Method in brief: as §1
# [7] = target: Fuc(a1-3)[Gal3S(b1-4)]GlcNAc
# Method in brief: as §1
# [8] = target: Gal(a1-3)Gal(b1-4)[Fuc(a1-3)]GlcNAc(b1-2)Man(a1-3)[Gal(a1-3)Gal(b1-4)[Fuc(a1-3)]GlcNAc(b1-2)Man(a1-6)]Man(b1-4)GlcNAc(b1-4)GlcNAc
# Method in brief: as §1
# Gal(a1-4)GlcNAc = target: Gal(a1-4)GlcNAc
# Method in brief: as §1
# [9] = target: Gal(b1-3)GalNAc(b1-3)Gal(a1-4)Gal(b1-4)Glc
# Method in brief: as §1
# [10] = target: Gal(b1-3)GalNAc(b1-4)Gal(b1-4)Glc
# Method in brief: as §1
# [11] = target: Gal(b1-3)GlcNAc(b1-3)Gal(b1-4)[Fuc(a1-3)]GlcNAc(b1-6)[Gal(b1-3)GlcNAc(b1-3)]Gal(b1-4)Glc
# Method in brief: as §1
# [12] = target: Gal(b1-4)GlcNAc(b1-3)Gal(b1-4)[Fuc(a1-3)]GlcNAc(b1-3)Gal(b1-4)[Fuc(a1-3)]GlcNAc
# Method in brief: as §1
# [13] = target: Gal(b1-4)GlcNAc(b1-6)[Gal(b1-3)]GalNAc
# Method in brief: as §1
# Gal3S(b1-4)GlcNAc = target: Gal3S(b1-4)GlcNAc
# Method in brief: as §1
# [14] = target: Gal3S(b1-4)[Fuc(a1-3)]Glc
# Method in brief: as §1
# [15] = target: Gal3S(b1-4)[Fuc(a1-3)]Glc6S
# Method in brief: as §1
# Gal6S(b1-4)Glc = target: Gal6S(b1-4)Glc
# Method in brief: as §1
# [16] = target: GalNAc(a1-3)GalNAc(b1-3)Gal(a1-4)Gal(b1-4)GlcNAc
# Method in brief: as §1
# GalNAc3S(b1-4)GlcNAc = target: GalNAc3S(b1-4)GlcNAc
# Method in brief: as §1
# [17] = target: Glc(a1-4)Glc(a1-4)Glc(a1-4)Glc
# Method in brief: as §1
# Glc(b1-4)Glc = target: Glc(b1-4)Glc
# Method in brief: as §1
# [18] = target: GlcNAc(a1-4)Gal(b1-4)GlcNAc(b1-3)Gal(b1-4)GlcNAc(b1-3)Gal(b1-4)GlcNAc
# Method in brief: as §1
# [19] = target: GlcNAc(b1-2)[GlcNAc(b1-4)]Man(a1-3)[GlcNAc(b1-4)][GlcNAc(b1-2)Man(a1-6)]Man(b1-4)GlcNAc(b1-4)GlcNAc
# Method in brief: as §1
# [20] = target: GlcNAc(b1-4)GlcNAc(b1-4)GlcNAc
# Method in brief: as §1
# [21] = target: GlcNAc(b1-4)GlcNAc(b1-4)GlcNAc(b1-4)GlcNAc(b1-4)GlcNAc
# Method in brief: as §1
# [22] = target: GlcNAc(b1-4)GlcNAc(b1-4)GlcNAc(b1-4)GlcNAc(b1-4)GlcNAc(b1-4)GlcNAc
# Method in brief: as §1
# [23] = target: GlcNAc(b1-6)Gal(b1-4)GlcNAc
# Method in brief: as §1
# [24] = target: GlcNAc6S(b1-3)Gal(b1-4)GlcNAc
# Method in brief: as §1
# Man(a1-3)[Man(a1-6)]Man = target: Man(a1-3)[Man(a1-6)]Man
# Method in brief: as §1
# [25] = target: Man(a1-3)[Man(a1-6)]Man(b1-4)GlcNAc(b1-4)GlcNAc
# Method in brief: as §1
# [26] = target: Neu5Ac(a2-3)Gal(b1-3)GalNAc(b1-4)[Neu5Ac(a2-3)]Gal(b1-4)Glc
# Method in brief: as §1
# [27] = target: Neu5Ac(a2-3)Gal(b1-3)GlcNAc
# Method in brief: as §1
# [28] = target: Neu5Ac(a2-3)Gal(b1-4)GlcNAc(b1-2)Man(a1-3)[GlcNAc(b1-2)Man(b1-4)GlcNAc(b1-2)Man(a1-6)]Man(b1-4)GlcNAc(b1-4)GlcNAc
# Method in brief: as §1
# [29] = target: Neu5Ac(a2-3)Gal(b1-4)[Fuc(a1-3)]GlcNAc
# Method in brief: as §1
# [30] = target: Neu5Ac(a2-6)Gal(b1-4)GlcNAc(b1-2)Man(a1-3)Man(b1-4)GlcNAc(b1-4)GlcNAc
# Method in brief: as §1
# [31] = target: Neu5Ac(a2-6)Gal(b1-4)GlcNAc(b1-2)Man(a1-6)[Gal(b1-4)GlcNAc(b1-2)Man(a1-3)]Man(b1-4)GlcNAc(b1-4)GlcNAc
# Method in brief: as §1
# [32] = target: Neu5Ac(a2-6)GlcNAc(b1-4)GlcNAc(b1-4)GlcNAc
# Method in brief: as §1
# [33] = target: Neu5Ac(a2-8)Neu5Ac(a2-8)Neu5Ac
# Method in brief: as §1
# Neu5Gc(a2-3)Gal(b1-4)Glc = target: Neu5Gc(a2-3)Gal(b1-4)Glc
# Method in brief: as §1
binder,measurement,setting,value
CIH1 (Colletotrichum higginsianum) (protein) LPQATPTTPTPTSASAAATISATSSPTCSPGPVIDYTVVSGDTLTIISQRFSSGICNIADASGITNPNFLSLGQVLQVPTYVCTPDNTSCLAKEGSDTCVEGGPATHTIVAGDTFFLVAQSLGLDVNALLAANEGVDPLLLQIGDVINIPVC,glycan array binding signal (z-score),[1],0.015
same,glycan array binding signal (z-score),Fuc(a1-2)Gal(b1-4)Glc6S,-0.071
same,glycan array binding signal (z-score),[2],-0.061
same,glycan array binding signal (z-score),[3],0.014
same,glycan array binding signal (z-score),[4],-0.074
same,glycan array binding signal (z-score),[5],-0.071
same,glycan array binding signal (z-score),[6],-0.072
same,glycan array binding signal (z-score),[7],-0.065
same,glycan array binding signal (z-score),[8],0.011
same,glycan array binding signal (z-score),Gal(a1-4)GlcNAc,-0.052
same,glycan array binding signal (z-score),[9],-0.071
same,glycan array binding signal (z-score),[10],-0.063
same,glycan array binding signal (z-score),[11],-0.057
same,glycan array binding signal (z-score),[12],-0.079
same,glycan array binding signal (z-score),[13],-0.072
same,glycan array binding signal (z-score),Gal3S(b1-4)GlcNAc,-0.067
same,glycan array binding signal (z-score),[14],-0.081
same,glycan array binding signal (z-score),[15],0.006
same,glycan array binding signal (z-score),Gal6S(b1-4)Glc,-0.079
same,glycan array binding signal (z-score),[16],-0.066
same,glycan array binding signal (z-score),GalNAc3S(b1-4)GlcNAc,-0.066
same,glycan array binding signal (z-score),[17],-0.047
same,glycan array binding signal (z-score),Glc(b1-4)Glc,-0.046
same,glycan array binding signal (z-score),[18],-0.08
same,glycan array binding signal (z-score),[19],-0.065
same,glycan array binding signal (z-score),[20],2.91
same,glycan array binding signal (z-score),[21],9.28
same,glycan array binding signal (z-score),[22],20
same,glycan array binding signal (z-score),[23],-0.073
same,glycan array binding signal (z-score),[24],-0.055
same,glycan array binding signal (z-score),Man(a1-3)[Man(a1-6)]Man,-0.045
same,glycan array binding signal (z-score),[25],-0.069
same,glycan array binding signal (z-score),[26],-0.055
same,glycan array binding signal (z-score),[27],-0.05
same,glycan array binding signal (z-score),[28],-0.08
same,glycan array binding signal (z-score),[29],-0.069
same,glycan array binding signal (z-score),[30],-0.004
same,glycan array binding signal (z-score),[31],-0.069
same,glycan array binding signal (z-score),[32],-0.004
same,glycan array binding signal (z-score),[33],-0.065
same,glycan array binding signal (z-score),Neu5Gc(a2-3)Gal(b1-4)Glc,-0.081
